In paper PMC4336329 (PLoS ONE, 2015):
About 14,000 (4.5%) of roughly 310,000 compounds showed an effect of 50% or more. The effect is printed as a negative number. This is one part of a sample in which strong results are shown more often than they occur.

What follows are compounds tested against human ether-à-go-go-related gene (hERG) potassium channel (human, UniProt Q12809) (assay: primary screen, population patch clamp on CHO cells stably expressing hERG; higher = less effect of the substance).
human ether-à-go-go-related gene (hERG) potassium channel, sequence (Q12809 whole entry, looked up): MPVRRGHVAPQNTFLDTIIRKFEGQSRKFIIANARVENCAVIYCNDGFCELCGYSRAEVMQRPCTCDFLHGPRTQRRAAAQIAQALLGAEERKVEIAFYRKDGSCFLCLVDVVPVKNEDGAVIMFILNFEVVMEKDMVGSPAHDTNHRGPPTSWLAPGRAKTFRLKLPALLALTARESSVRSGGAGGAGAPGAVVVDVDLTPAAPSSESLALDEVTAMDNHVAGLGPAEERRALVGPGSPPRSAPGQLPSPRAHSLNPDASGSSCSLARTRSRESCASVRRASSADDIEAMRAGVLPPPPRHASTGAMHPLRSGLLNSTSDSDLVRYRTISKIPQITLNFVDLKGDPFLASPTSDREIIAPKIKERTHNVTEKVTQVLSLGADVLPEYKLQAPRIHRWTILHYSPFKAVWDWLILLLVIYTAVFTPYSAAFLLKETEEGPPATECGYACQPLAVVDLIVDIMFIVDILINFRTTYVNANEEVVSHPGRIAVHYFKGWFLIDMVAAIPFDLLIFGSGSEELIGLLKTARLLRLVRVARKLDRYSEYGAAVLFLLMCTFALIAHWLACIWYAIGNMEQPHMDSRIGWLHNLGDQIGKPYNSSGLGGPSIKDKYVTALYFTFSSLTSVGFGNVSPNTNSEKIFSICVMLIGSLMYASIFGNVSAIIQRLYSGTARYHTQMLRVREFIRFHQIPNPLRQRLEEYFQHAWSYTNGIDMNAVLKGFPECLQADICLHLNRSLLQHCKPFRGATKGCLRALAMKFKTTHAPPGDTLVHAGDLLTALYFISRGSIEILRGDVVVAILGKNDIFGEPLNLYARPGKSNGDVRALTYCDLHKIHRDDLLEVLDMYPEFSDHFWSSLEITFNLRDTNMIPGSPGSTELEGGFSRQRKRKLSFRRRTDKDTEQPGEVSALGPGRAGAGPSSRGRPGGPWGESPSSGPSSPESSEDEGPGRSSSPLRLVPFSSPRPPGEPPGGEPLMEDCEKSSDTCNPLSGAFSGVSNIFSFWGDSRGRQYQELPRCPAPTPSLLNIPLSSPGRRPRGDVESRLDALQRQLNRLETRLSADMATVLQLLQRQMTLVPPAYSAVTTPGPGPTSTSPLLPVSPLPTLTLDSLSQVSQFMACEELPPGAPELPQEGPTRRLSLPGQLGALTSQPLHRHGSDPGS
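Note: peak tail current of the secondary pulse compared with the same well before compound.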

SMILES | hERG current change (%, negative = inhibition) at 10uM
Cc1ccc2nc3c(cc(C#N)c(=O)n3-c3nccs3)c(=O)n2c1 | 2.51%
O=C(CSc1nnc(Nc2ccccc2F)s1)Nc1cccc(S(=O)(=O)N2CCCCC2)c1 | -6.58%
COc1ccc(-n2c3c(cc(C#N)c2=O)C(=O)CCC3)cc1 | 29.1%
Fc1ccc(-c2nnn(Cc3nc4ccccc4s3)n2)cc1 | -11.2%
CCCN(CCC)CCN1C(=O)C2C(C(=O)Nc3ccc(C)cc3)C3C=CC2(O3)C1C(=O)NC1CCCCC1 (stereo not shown) | -30.2%
CCCCCCC1C(C#N)=C(N)OC2=C1C(=O)CC(C)(C)C2 (stereo not shown) | -0.43%
Cc1cccc(C)c1NC(=O)C[n+]1cc(-c2ccccc2)n2c1CCC2.[Cl-] | 11.3%
Cc1cccc(C)c1NC(=O)C(NC=O)c1ccc(N(C)C)cc1 (stereo not shown) | -11.1%
CN(Cc1nc(Cc2ccccc2F)no1)CC1(N2CCOCC2)CCCCC1 | -62.8%
CCCCN(C)C(=O)C1CCN(c2ccc(S(=O)(=O)N3CCOCC3)cc2[N+](=O)[O-])CC1 | -53.9%
CCOC(=O)c1cc(-c2ccccc2)nn1CC1CC(c2cccc([N+](=O)[O-])c2)=NO1 (stereo not shown) | -24.2%
O=C1c2ccccc2N2C(=O)c3ccccc3C2N1Cc1ccco1 (stereo not shown) | -27.4%
Cc1ccc(N(CC(O)CN2CCOCC2)S(=O)(=O)c2ccc([N+](=O)[O-])cc2)cc1 (stereo not shown) | -65.2%
COc1ccc(C(=O)NC2CCCCC2)cc1OC1CCN(C(C)C)CC1 | -69.7%
CCc1cc2c(SCC(=O)N(C)C3CCS(=O)(=O)C3)ncnc2s1 (stereo not shown) | -20.1%
CCOC(=O)COc1nc(Nc2ccccc2C)nc(N(C)C)n1 | 1.92%
CC(C)CN1CCC(=O)N([C@H](CSc2ccccc2)Cc2ccccc2)CC1 | -67.9%
O=C(Cn1nnc(-c2ccccc2F)n1)Nc1ccc2c(c1)OCCO2 | 11.3%
Br.CCCN(CCC)[C@@H]1CCc2cccc(O)c2C1 | -34.4%
O=C(c1cccn2c(=O)c3cc4ccccc4cc3nc12)N1CCN(c2ccccc2)CC1 | -7.73%
COc1ccccc1S(=O)(=O)Cc1ccc(C(=O)NCCCN2CCN(c3ccc(F)cc3)CC2)o1 | -79.2%
C/C(=N/NC(=O)CNC(=O)c1ccccc1)c1ccc(C)cc1 | -41.5%
Cc1ccc(OCCC(=O)NNC(=O)c2nn(C)c(=O)c3ccccc23)cc1 | -33.1%

SMILES | hERG current change (%, negative = inhibition) at 10uM
CCN(CC)CCN(C(=O)c1ccc(N2C(=O)CCC2=O)cc1)c1nc2cc3c(cc2s1)OCCO3.Cl | -27.6%
Cc1cc(C)c(S(=O)(=O)N2CCCCC2)c(C)c1N(C)S(=O)(=O)c1ccc(Cl)cc1 | 0.393%
Cc1sc2ncnc(N3CCC(C(=O)NCC(=O)Nc4ccc(F)c(F)c4)CC3)c2c1C | -67.2%
Cc1c(C)n(CCc2ccccc2)c2ncnc(NCCCN(C)C)c12 | -58%
O=C(CCCCCNC(=O)c1ccccc1)N/N=C/c1ccccc1 | -9.98%
CC(C)OCC1CO1 (stereo not shown) | 6.9%
Cn1c(=O)c2c(SCC(N)=O)nc(CC(C)(C)C)nc2n(C)c1=O | -10.5%
O=[N+]([O-])c1ccc(CSc2nnc(SCc3ccc(Cl)cc3)s2)cc1 | 16.8%
Cc1ccc(C)c(CN2CCC(CNC(=O)Nc3cccc(Cl)c3C)CC2)c1 | -43.1%
O=C(NCc1ccco1)c1ccc([N+](=O)[O-])cc1Cl | -3.96%
COCCCNC(=O)Cn1nnc(-c2ccc(NC(=O)c3ccccc3OC)cc2)n1 | 6.89%
COc1cc(C(C)=O)ccc1OC(=O)C(C)N1C(=O)c2ccccc2C1=O (stereo not shown) | -13%
Cc1oc(-c2cccc(Cl)c2)nc1CN1CCC(C(=O)NCCCN2CCCC2=O)CC1 | -38%
CCCc1ccc(C2=Nn3c(nnc3C(C)C)SC2)cc1 | -6.25%
Nc1c2c(nc3sc4c(c13)CCCC4)CCCCC2 | -6.3%
CCOC(=O)c1[nH]ncc1CN1CCCC(C(=O)c2ccc(C(C)(C)C)cc2)C1 (stereo not shown) | -17.6%
CCOc1ccc(CN2CCN(Cc3cn(CC)nc3C)CC2CCO)cc1 (stereo not shown) | -62%
CCN(CC)C(=O)COc1cc(C)c(Cl)c(C)c1 | -5.91%
O=C(c1cn(Cc2ccccc2)nc1-c1cccnc1)N1CCN(Cc2ccccc2)CC1 | -33.5%
COc1ccc(COC(=O)c2cc([N+](=O)[O-])ccc2N2CCOCC2)cc1F | -62.5%
Cc1oc2cc(OCc3cnn(-c4ccccc4)c3)ccc2c(=O)c1Oc1ccccc1F | -11.2%
O=c1cc(-c2ccccc2)cc(-c2ccccc2)n1CCO | -21.5%
CCN(CC)C(=O)CN(C#N)c1nc(C)cc(C)n1 | 19.4%

SMILES | hERG current change (%, negative = inhibition) at 10uM
OCC1CCCN(Cc2cn(Cc3ccccc3)nc2-c2cc3ccccc3o2)C1 (stereo not shown) | -41.9%
Cc1cc2c(=O)n(Cc3ccco3)c(SCC(=O)c3ccc(Cl)s3)nc2s1 | -18.6%
O=C(/C=C/c1ccc2c(c1)OCO2)Nc1cccnc1 | -66.4%
C/C(=N\NC(=O)c1cccc(Br)c1)c1ccc(Br)cc1 | 16%
CC[C@]12CCCN3CCc4c(n(c5ccccc45)[C@](O)(C(=O)OC)C1)[C@@H]32 | -72.4%
CN(Cc1nccs1)C(=O)c1ccc(OC2CCN(Cc3ccccn3)CC2)cc1 | -11.5%
COc1cc(OC)c(C2Nc3cccc4cccc(c34)N2)c(OC)c1 | 6.67%
Cc1ccc(C)c(S(=O)(=O)N2CCN(C(=O)CCc3nc4ccccc4c(=O)[nH]3)CC2)c1 | -47.1%
Nc1nc(SCC(=O)NCCN2CCOCC2)nc2sc3c(c12)CCC3 | -65.9%
Cn1c(=O)c2c(nc(SCC(=O)c3cccs3)n2Cc2ccc(F)cc2)n(C)c1=O | -13.2%
CCC(C)c1ccc(OCC(=O)O)cc1 (stereo not shown) | 11.5%
CCOc1ccc(N2C(=O)CC(N)C2=O)cc1 (stereo not shown) | 1.65%
Cc1cc(CNC(=O)CCc2nnc(CCCCc3ccccc3)o2)nn1C | 38.1%
CC1=NN(C(=O)c2nn(C)cc2Br)C(O)(C(F)(F)F)C1 (stereo not shown) | 10.3%
C/C(NC(=O)c1cccs1)=C1\C(=O)C[C@@H]2[C@H]1C2(C)C | -19.6%
O=C(NS(=O)(=O)Nc1ccccn1)c1c[nH]c2ccccc12 | 15.4%
O=C(/C=C/c1ccccc1)N(Cc1ccc(Cl)cc1)C1CCS(=O)(=O)C1 (stereo not shown) | -30.6%
O=C(OCc1cccc([N+](=O)[O-])c1)c1cc2ccccc2oc1=O | 20.7%
Cc1nc2ccc(NC(=O)c3cccs3)cc2s1 | 19.8%
COc1cccc(C(C(=O)NC2CCCC2)N(C(=O)c2ccco2)c2ccc(-n3cnnn3)c(C)c2)c1OC (stereo not shown) | 8.33%
Cc1cc(C)c2[nH]c(=O)c(CN(Cc3cccs3)C(=S)NCc3ccco3)cc2c1 | -15.7%
CN(c1ccccc1)S(=O)(=O)c1cccc(NC(=O)Cc2ccc(Cl)cc2)c1 | 9.43%
O=C(NCc1ccccc1)Nc1cccn(Cc2ccccc2Cl)c1=O | 18.8%

SMILES | hERG current change (%, negative = inhibition) at 10uM
CCN(CC)S(=O)(=O)c1cc(C)c(C)cc1OCC(=O)NC1CCCC1 | -23.1%
COc1cc(OC)cc(C(=O)NNC(=O)CCCOc2ccccc2)c1 | -18.4%
O=C(c1cccs1)N1CCCC(c2nc(-c3ccc(F)cc3)no2)C1 (stereo not shown) | -51.7%
O=C(Nc1nnc(S(=O)(=O)N2CCOCC2)s1)c1ccccc1Br | 4.05%
CCOC(=O)C(C)On1c(-n2nc(C)cc2C)nc2ccccc2c1=O (stereo not shown) | 9.29%
CCC(CC)C(=O)N1CCN(Cc2nc3ccccc3c(=O)[nH]2)CC1 | -11.3%
CS(=O)(=O)Nc1ccccc1C(=O)NCc1ccco1 | -2.03%
O=C(COC(=O)/C=C/C(=O)OCC(=O)Nc1ccccc1F)Nc1ccccc1F | 12.9%
Cc1ccc(S(=O)(=O)N2c3ccccc3OCC2C(C)(C)C)cc1 (stereo not shown) | 4.08%
CNS(=O)(=O)c1cc(O)c2c(S(=O)(=O)NC)cccc2c1 | 11%
O=C(NC1CC2CCC(C1)N2Cc1ccccc1)c1ccccc1Cl (stereo not shown) | -40.6%
Cc1cc(NC(CC(C)C)C(=O)O)nc(Cc2ccccc2)n1 (stereo not shown) | 9.96%
CCC/C=N/Nc1nnc(Cc2ccc(OC)c(OC)c2)c(=O)[nH]1 | 27.2%
CC(=O)c1cccc(N(CC(=O)Nc2cc(C)cc(C)c2)S(C)(=O)=O)c1 | 13.3%
COc1cccc(CN(C)C(=O)CSCC(=O)Nc2ccc(C)cc2)c1OC | -12.9%
CCOC(=O)CSc1nc2ccccc2c(=O)n1CC1CCCC1 | -67.3%
COc1ccc(CCNC(=O)c2cc(S(=O)(=O)N(C)c3ccccc3)ccc2Cl)cc1 | -16.6%
CNC(=O)c1csc(Cc2c(Cl)sc3ccc(Cl)cc23)n1 | -2.3%
CCc1cccc2c(C(=O)COC(=O)c3nn(C)c(=O)c4ccccc34)c[nH]c12 | -65.6%
CC(=O)N1c2ccc(S(=O)(=O)NCCc3ccc(S(N)(=O)=O)cc3)cc2CC1C (stereo not shown) | 13%
CCn1c(SCC(=O)Nc2oc(-c3ccccc3)c(-c3ccccc3)c2C#N)nnc1-c1cc(OC)cc(OC)c1 | -5.33%
O=C(Nc1ccc(N2CCCCC2)cc1)c1cc(S(=O)(=O)N2CCOCC2)ccc1F | -9.76%
